Results on 27 molecules are retold here after PubChem BioAssay.

Activity calls are given as the source filed them.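 Rule for the calls, unless noted: active = at least 20% inhibition of 6-phosphogluconate dehydrogenase activity; inactive = the rest.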

Test [1] deals with 6-phosphogluconate dehydrogenase, decarboxylating (Homo sapiens) (UniProt P52209). Put plainly: inhibition of human phosphogluconate dehydrogenase – biochemical, recombinant enzyme, NADPH absorbance, primary screen (AID 1159550). To be noted: recombinant 6PGD, NADPH absorbance 341 nm; at 10 µM; stronger effect = higher value.
6-phosphogluconate dehydrogenase, decarboxylating (Homo sapiens), sequence (P52209 whole entry, looked up): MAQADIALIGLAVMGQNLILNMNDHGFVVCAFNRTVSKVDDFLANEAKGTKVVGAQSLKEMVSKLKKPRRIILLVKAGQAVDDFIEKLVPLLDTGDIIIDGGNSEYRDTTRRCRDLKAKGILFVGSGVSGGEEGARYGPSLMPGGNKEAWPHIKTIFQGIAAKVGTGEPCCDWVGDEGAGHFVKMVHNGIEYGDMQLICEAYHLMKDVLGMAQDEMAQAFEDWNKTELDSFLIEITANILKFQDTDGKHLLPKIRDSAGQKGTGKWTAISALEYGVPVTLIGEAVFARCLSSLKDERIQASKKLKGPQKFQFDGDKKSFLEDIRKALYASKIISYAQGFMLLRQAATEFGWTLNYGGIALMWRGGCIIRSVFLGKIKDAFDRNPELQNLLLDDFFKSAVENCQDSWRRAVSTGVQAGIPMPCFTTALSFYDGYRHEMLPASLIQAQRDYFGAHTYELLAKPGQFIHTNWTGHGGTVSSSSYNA
Test [2] in a line: EMT-state selective cytotoxicity in co-culture – imaging, PC-3E GFP, TEM4-18 mCherry, primary screen (AID 1345086;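 active = compounds killing one labelled cell type while sparing the other, by normalised counts and ratio limits, not self-fluorescent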;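 for all read-outs here: cells exposed to compound for 72 h before imaging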;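 for red/green cell ratio (normalised): normalised mesenchymal count divided by normalised epithelial count so high means epithelial killing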). To be noted: PC-3E GFP / TEM4-18 mCherry co-culture, imaging cell counts, at 1 µM; for red/green cell ratio (normalised): actives lie on both sides, counts scaled to control wells, 1 = unselective.
Test [3] deals with Mitogen-activated protein kinase 7 (Homo sapiens) (UniProt Q13164). Put plainly: Gal4-ERK5 driven luciferase induction – cell-based, HTS, primary screen (AID 1508626;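 active = luciferase signal above three times the same-plate solvent-only control wells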;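 note: luciferase driven by Gal4-ERK5 fusion binding five Gal4 sites before minimal TATA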). To be noted: HeLa Gal4-ERK5 transactivation, 18 h, at 5 µM, stronger effect = higher value.
Mitogen-activated protein kinase 7 (Homo sapiens), sequence (Q13164 whole entry, looked up, the tested form may be a part): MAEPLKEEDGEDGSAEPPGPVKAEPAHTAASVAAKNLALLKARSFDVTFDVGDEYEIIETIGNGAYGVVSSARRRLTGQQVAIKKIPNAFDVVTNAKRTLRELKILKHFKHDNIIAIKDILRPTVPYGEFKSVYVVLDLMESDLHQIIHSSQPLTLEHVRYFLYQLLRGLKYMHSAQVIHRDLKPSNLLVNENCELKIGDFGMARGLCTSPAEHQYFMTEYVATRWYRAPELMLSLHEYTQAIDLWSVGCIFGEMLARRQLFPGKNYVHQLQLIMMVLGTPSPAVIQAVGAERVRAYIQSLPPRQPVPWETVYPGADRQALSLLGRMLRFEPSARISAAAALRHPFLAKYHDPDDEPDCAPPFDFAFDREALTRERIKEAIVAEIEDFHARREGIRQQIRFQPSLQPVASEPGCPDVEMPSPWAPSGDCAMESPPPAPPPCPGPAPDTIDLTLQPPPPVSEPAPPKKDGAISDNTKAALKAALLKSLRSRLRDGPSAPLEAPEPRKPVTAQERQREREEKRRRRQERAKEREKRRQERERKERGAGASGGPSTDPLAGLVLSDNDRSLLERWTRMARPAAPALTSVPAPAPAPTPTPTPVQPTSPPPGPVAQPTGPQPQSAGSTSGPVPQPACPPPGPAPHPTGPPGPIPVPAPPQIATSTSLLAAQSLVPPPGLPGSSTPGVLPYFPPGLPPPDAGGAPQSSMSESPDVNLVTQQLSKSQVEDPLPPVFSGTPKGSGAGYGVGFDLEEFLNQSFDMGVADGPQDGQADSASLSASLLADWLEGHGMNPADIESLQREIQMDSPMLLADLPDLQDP
Setting [4] is: measured here: epithelial PC-3E GFP cell survival.
Setting [5] is: measured here: mesenchymal TEM4-18 mCherry cell survival.

A word on the inhibition: it is the relative decrease from the control value, in per cent. `COc1c2ccoc2cc2oc(C)cc(=O)c12`: the inhibition in test [1] is 12.5% (inactive). In addition, the red/green cell ratio (normalised) in test [2] is 0.91 (inactive). Also, the normalised cell number in test [2] (setting [4]) turned out to be 1.19; in test [2] (setting [5]), 1.08. Also, in test [3], the luciferase signal is 52 AU (inactive).
Consider `COc1cc(C)c(C(=O)Oc2cc(C)c(C(=O)O)c(O)c2C)c(OC)c1C`, for which, in test [1], the inhibition was 17.4% (inactive). Further, the red/green cell ratio (normalised) in test [2] was 1.11 (inactive). Also, the normalised cell number worked out at 0.88 in test [2] (setting [4]) and 0.98 in test [2] (setting [5]). Besides, the luciferase signal in test [3] is 92 AU (inactive).
On to `C=C1C2CC[C@@]3(C)[C@H](c4ccoc4)OC(=O)C[C@]13O[C@H]1CC(=O)C(C)(C)[C@H](C(O)C(=O)OC)[C@@]21C` (stereo not given in full), for which, in test [1], the inhibition was -4.16% (inactive). In addition, the red/green cell ratio (normalised) in test [2] was 0.98 (inactive). Besides, the normalised cell number in test [2] (setting [4]) was 0.75; in test [2] (setting [5]), 0.74. Besides, in test [3], the luciferase signal is 28 AU (inactive).
Take `COc1c(-c2coc3cc4c(cc3c2=O)CC(O)C(C)(C)O4)ccc2c1C=CC(C)(C)O2` (stereo not given): the inhibition in test [1] is -4.11% (inactive). In addition, in test [2], the red/green cell ratio (normalised) is 0.82 (inactive). Further, the normalised cell number in test [2] (setting [4]) was found to be 1.08; in test [2] (setting [5]), 0.88. For the same molecule, the luciferase signal in test [3] was 24 AU (inactive).
As for `CC(=O)O[C@H]1C[C@@H](OC(C)=O)C(C)(C)C2CC(=O)[C@]3(C)C(CC[C@@]4(C)[C@H](c5ccoc5)OC(=O)[C@H]5O[C@]543)[C@]21C` (stereo not given in full), in test [1], the inhibition was 6.24% (inactive). Besides, the red/green cell ratio (normalised) in test [2] was 0.93 (inactive). Also, the normalised cell number in test [2] (setting [4]) amounted to 0.94; in test [2] (setting [5]), 0.87. In test [3], the luciferase signal was 16 AU (inactive).
For the molecule `COC(=O)[C@@H]1OC(=O)C2OC23[C@@]1(C)CCC1[C@]2(C)C(C[C@@H](O)[C@]13C)C(C)(C)[C@H](OC(C)=O)C[C@@H]2OC(C)=O` (stereo not given in full), in test [1], the inhibition was -0.817% (inactive). For the same molecule, the red/green cell ratio (normalised) in test [2] was 0.93 (inactive). For the same molecule, the figures for the normalised cell number in test [2] (setting [4]) and in test [2] (setting [5]) were 1.09 and 1.02, respectively. In addition, the luciferase signal in test [3] was 64 AU (inactive).
Turning to `CCC(C(=O)O)c1ccccc1` (stereo not given), in test [1], the inhibition was -10% (inactive). In addition, in test [2], the red/green cell ratio (normalised) was 1.07 (inactive). The normalised cell number in test [2] (setting [4]) was determined as 1.08; in test [2] (setting [5]), 1.15. For the same molecule, in test [3], the luciferase signal is 76 AU (inactive).
As to `CC(C)=CC1C(C(=O)O)C1(C)C` (stereo not given), in test [1], the inhibition was -0.837% (inactive). Moreover, the red/green cell ratio (normalised) in test [2] is 1.07 (inactive). Besides, the normalised cell number is 0.96 in test [2] (setting [4]) and 1.03 in test [2] (setting [5]). The luciferase signal in test [3] was 44 AU (inactive).
Regarding `N[C@@H](C(=O)O)[C@@H](O)[C@H](O)[C@H](O)CO`, in test [1], the inhibition was 9.87% (inactive). Further, the red/green cell ratio (normalised) in test [2] was 1.16 (inactive). Further, the normalised cell number in test [2] (setting [4]) amounted to 1.02; in test [2] (setting [5]), 1.18. For the same molecule, the luciferase signal in test [3] is 108 AU (inactive).
With `COC(=O)[C@@]1(C)CCC[C@]2(C)c3ccc(O)c(C(C)C)c3CCC12` (stereo not given in full), the inhibition in test [1] is -0.875% (inactive). Also, the red/green cell ratio (normalised) in test [2] is 1.1 (inactive). The figures for the normalised cell number in test [2] (setting [4]) and in test [2] (setting [5]) were 0.97 and 1.07, respectively. In addition, the luciferase signal in test [3] was 52 AU (inactive).
For the molecule `Cc1ccc2c(c1)CC[C@H]1CC(=O)CC[C@]21C`, the inhibition in test [1] is -2.97% (inactive). Moreover, in test [2], the red/green cell ratio (normalised) is 1.02 (inactive). Further, the normalised cell number is 1.12 in test [2] (setting [4]) and 1.14 in test [2] (setting [5]). In test [3], the luciferase signal is 16 AU (inactive).
As to `COc1ccc(C(=O)O)c(O)c1OC`, the inhibition in test [1] was 17.2% (inactive). For the same molecule, the red/green cell ratio (normalised) in test [2] was 1.11 (inactive). Besides, the results for the normalised cell number in test [2] (setting [4]) and in test [2] (setting [5]) were 1.01 and 1.12, respectively. Also, in test [3], the luciferase signal is 56 AU (inactive).
In the same order, the values of `C=CC(C1=CC(=O)C(OC)=CC1=O)c1ccc(OC)cc1` (stereo not given) are 9.18% (inactive), 0.93 (inactive), 1.1, 1.03 and 36 AU (inactive).
With `CC(=O)OC1CCC23CC1(C)CCC2C(C)(C)CC3OC(C)=O` (stereo not given), the inhibition in test [1] was -1.38% (inactive). Further, the red/green cell ratio (normalised) in test [2] was 1.04 (inactive). Besides, the normalised cell number in test [2] (setting [4]) stood at 1.07; in test [2] (setting [5]) it was 1.11. The luciferase signal in test [3] is 80 AU (inactive).
For `O=c1c(O)c(-c2ccccc2)oc2cc(O)ccc12`, the inhibition in test [1] is -10.2% (inactive). Besides, in test [2], the red/green cell ratio (normalised) is 0.89 (inactive). In addition, the normalised cell number in test [2] (setting [4]) worked out at 0.98; in test [2] (setting [5]), 0.88. Moreover, the luciferase signal in test [3] is 264 AU (inactive).
Take `COc1ccc(-c2c(O)c3c(OC)c4c(cc3oc2=O)OC(C)(C)C=C4)cc1`: the inhibition in test [1] is 11.4% (inactive). Further, the red/green cell ratio (normalised) in test [2] is 0.9 (inactive). In addition, the normalised cell number in test [2] (setting [4]) is 1.02; in test [2] (setting [5]) it was 0.92. In addition, the luciferase signal in test [3] is 88 AU (inactive).
For the molecule `Cn1c(=O)[nH]c(=O)c2[nH]cnc21`, the inhibition in test [1] was 5.61% (inactive). Moreover, the red/green cell ratio (normalised) in test [2] is 0.93 (inactive). Further, the normalised cell number in test [2] (setting [4]) was 1.22; in test [2] (setting [5]), 1.13. The luciferase signal in test [3] was 52 AU (inactive).
Consider `CC(=O)O[C@@H]1CC2C(C)(CC[C@H](O)C2(C)C)C2CC[C@]3(C)C(=CC(=O)O[C@H]3c3ccoc3)C21C` (stereo not given in full), for which the inhibition in test [1] was 0.669% (inactive). The red/green cell ratio (normalised) in test [2] is 1.03 (inactive). Moreover, the normalised cell number in test [2] (setting [4]) stood at 1.07; in test [2] (setting [5]), 1.1. Also, the luciferase signal in test [3] was 16 AU (inactive).
`COC1(C)CCC2OC2(C)CCC2C1CC2(C)C` (stereo not given): in test [1], the inhibition is 10.7% (inactive). Also, the red/green cell ratio (normalised) in test [2] is 1.21 (inactive). The normalised cell number in test [2] (setting [4]) was 0.76; in test [2] (setting [5]) it was 0.91. For the same molecule, in test [3], the luciferase signal is 80 AU (inactive).
In the case of `COc1cc2c(cc1OC)C(=O)OC2`, the inhibition in test [1] was 7.46% (inactive). For the same molecule, in test [2], the red/green cell ratio (normalised) is 0.97 (inactive). The figures for the normalised cell number in test [2] (setting [4]) and in test [2] (setting [5]) were 0.96 and 0.94, respectively. Further, the luciferase signal in test [3] is 160 AU (inactive).
For `CC1(C)CC23C(=O)CCC(O)C2(C)CCC13` (stereo not given), the inhibition in test [1] is -0.3% (inactive). Also, the red/green cell ratio (normalised) in test [2] was 1 (inactive). Further, the normalised cell number in test [2] (setting [4]) and in test [2] (setting [5]) was 1.11 in each case. Also, the luciferase signal in test [3] is 72 AU (inactive).
Turning to `O=C(/C=C/c1ccccc1)c1ccc(O)cc1`, the inhibition in test [1] was 1.18% (inactive). Moreover, the red/green cell ratio (normalised) in test [2] was 1.04 (inactive). Moreover, the normalised cell number was determined as 0.75 in test [2] (setting [4]) and 0.79 in test [2] (setting [5]). Moreover, in test [3], the luciferase signal was 28 AU (inactive).
For the molecule `CC1=C2C(O)C(=O)OC3CC4C(C)(C)C(=O)C=C[C@]4(C)C(CC1)[C@]23C` (stereo not given in full), the inhibition in test [1] is -6.52% (inactive). In addition, the red/green cell ratio (normalised) in test [2] was 1.05 (inactive). Moreover, the values for the normalised cell number in test [2] (setting [4]) and in test [2] (setting [5]) were 0.98 and 1.02, respectively. Moreover, the luciferase signal in test [3] was 144 AU (active).
`C=C1CCC2C(CC2(C)C)C(=O)CCC1O` (stereo not given): in test [1], the inhibition is 28.4% (active). The red/green cell ratio (normalised) in test [2] is 1.02 (inactive). The normalised cell number in test [2] (setting [4]) amounted to 0.93; in test [2] (setting [5]) it was 0.96. Moreover, the luciferase signal in test [3] is 132 AU (inactive).
As for `COc1ccc2c(c1)OCC(Cc1ccc(OC)c(O)c1)C2=O` (stereo not given), the inhibition in test [1] is 13.3% (inactive). The red/green cell ratio (normalised) in test [2] was 0.88 (inactive). In addition, the normalised cell number in test [2] (setting [4]) was 0.74; in test [2] (setting [5]), 0.65. For the same molecule, the luciferase signal in test [3] was 52 AU (inactive).
As to `COc1cccc(O)c1O`, the inhibition in test [1] was -0.395% (inactive). The red/green cell ratio (normalised) in test [2] is 0.97 (inactive). Also, the normalised cell number was determined as 0.99 in test [2] (setting [4]) and 0.96 in test [2] (setting [5]). Further, the luciferase signal in test [3] was 52 AU (inactive).
As for `COc1cc(OC)c2c(=O)c(-c3ccc4c(c3)OCO4)coc2c1`, in test [1], the inhibition was 7.77% (inactive). The red/green cell ratio (normalised) in test [2] was 1.06 (inactive). The normalised cell number in test [2] (setting [4]) worked out at 1.13; in test [2] (setting [5]) it was 1.2. The luciferase signal in test [3] is 92 AU (inactive).
